# Test results as given in the supplement of paper PMC8728848.
# This excerpt belongs to a sample that is enriched for the strongest signals.
# B1: PX14343F-bfa-562-20-562 (Bacteroides fragilis) (protein)
# chain: CDDFLDSFPQDTVTNENFWKSKEDADKVLVDIYASLLPKDAIFFDEAMSDNAYLVWDWWGGAQQVANGSYTTSGEIPTNRWNGSYEVIRKCWFLLEGIEKIEDISEQDKNKIIGETYFMLAYNYYVLTSYFGDVPLVTKTLAIPESKQLVRTPKAEVVDYAINKLKEAAVMLEGLSQEKGRVTADACRFLIARMYLYNGDYSNVLETVKLLEGKYQLYREGDTPYEDLFSGVAENSCEVILSVVCDKRVGEIYTSHGGNGIMLLKGITGEDPYRGVTPSGSLVDAYPMADGRLIHEAGSSYDPKKPYEGRDPRFYQSIVYPTGQIKYLDVETGTVKERLYDPEDPTTVPEHQYNYSQPSATGYMWNKYIDYSVYAMNSVWDCTNDIIVFRYADVLLMKAEALLQTKGESAKEEVCNLIDQLRDRCSCGRVHRENYNSKDELMELLKNERRIELANEGLRYMDLIRWKDAEKNTIVTGVGLTGQMYGAYMRKDGVGKDDKTVDVDNTPRRYIETRYFNASKGYLFPIPQKERDLNPNLTQNPNW
# Assays:
# Assay in all cases: glycan array binding signal (z-score within array); higher = stronger binding
# Conditions in all cases: glycan notation: IUPAC condensed, linker removed
# [1] = molecular target: GalNAc(b1-4)GlcNAc(b1-3)GalNAc(b1-4)GlcNAc
# In short: (§1)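 The Consortium for Functional Glycomics database supplied 3228 glycan arrays, of which those lacking an available protein sequence were dropped. The binding signal, a within-array Z-score, was averaged across arrays of the same protein sequence and across linkers. Negative scores can be read as non-binding.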
# Glc(a1-6)Glc(a1-6)Glc = molecular target: Glc(a1-6)Glc(a1-6)Glc
# In short: as §1
# GlcA(b1-3)Gal = molecular target: GlcA(b1-3)Gal
# In short: as §1
# [2] = molecular target: GlcNAc(b1-2)Man(a1-3)[GlcNAc(b1-4)][GlcNAc(b1-2)Man(a1-6)]Man(b1-4)GlcNAc(b1-4)[Fuc(a1-6)]GlcNAc
# In short: as §1
# [3] = molecular target: GlcNAc(b1-3)Gal(b1-4)GlcNAc(b1-2)[GlcNAc(b1-3)Gal(b1-4)GlcNAc(b1-6)]Man(a1-6)[GlcNAc(b1-3)Gal(b1-4)GlcNAc(b1-2)Man(a1-3)]Man(b1-4)GlcNAc(b1-4)GlcNAc
# In short: as §1
# [4] = molecular target: GlcNAc(b1-3)Gal(b1-4)GlcNAc(b1-3)Gal(b1-4)GlcNAc(b1-2)Man(a1-3)[GlcNAc(b1-3)Gal(b1-4)GlcNAc(b1-3)Gal(b1-4)GlcNAc(b1-2)Man(a1-6)]Man(b1-4)GlcNAc(b1-4)[Fuc(a1-6)]GlcNAc
# In short: as §1
# [5] = molecular target: GlcNAc(b1-3)Gal(b1-4)GlcNAc(b1-3)Gal(b1-4)GlcNAc(b1-2)[GlcNAc(b1-3)Gal(b1-4)GlcNAc(b1-3)Gal(b1-4)GlcNAc(b1-6)]Man(a1-6)[GlcNAc(b1-3)Gal(b1-4)GlcNAc(b1-3)Gal(b1-4)GlcNAc(b1-2)Man(a1-3)]Man(b1-4)GlcNAc(b1-4)[Fuc(a1-6)]GlcNAc
# In short: as §1
# [6] = molecular target: GlcNAc(b1-3)Gal(b1-4)GlcNAc(b1-3)GalNAc
# In short: as §1
# [7] = molecular target: Kdn(a2-3)Gal(b1-4)[Fuc(a1-3)]GlcNAc
# In short: as §1
# [8] = molecular target: Man(a1-2)Man(a1-2)Man(a1-3)Man
# In short: as §1
# [9] = molecular target: Neu5Ac(a2-3)Gal(b1-3)GalNAc
# In short: as §1
# [10] = molecular target: Neu5Ac(a2-3)Gal(b1-3)GalNAc6S
# In short: as §1
# [11] = molecular target: Neu5Ac(a2-3)Gal(b1-3)GlcNAc(b1-6)GalNAc
# In short: as §1
# [12] = molecular target: Neu5Ac(a2-3)Gal(b1-3)[Fuc(a1-4)]GlcNAc(b1-3)Gal(b1-3)[Fuc(a1-4)]GlcNAc
# In short: as §1
# [13] = molecular target: Neu5Ac(a2-3)Gal(b1-3)[Neu5Ac(a2-6)]GlcNAc(b1-3)[Fuc(a1-3)[Gal(b1-4)]GlcNAc(b1-6)]Gal(b1-4)Glc
# In short: as §1
# [14] = molecular target: Neu5Ac(a2-3)Gal(b1-4)GlcNAc(b1-3)Gal(b1-4)GlcNAc(b1-3)[Neu5Ac(a2-3)Gal(b1-4)GlcNAc(b1-3)Gal(b1-4)GlcNAc(b1-6)]GalNAc
# In short: as §1
# [15] = molecular target: Neu5Ac(a2-3)Gal(b1-4)GlcNAc(b1-6)[Gal(b1-3)]GalNAc
# In short: as §1
# [16] = molecular target: Neu5Ac(a2-3)Gal(b1-4)[Fuc(a1-3)]GlcNAc(b1-3)Gal(b1-4)GlcNAc
# In short: as §1
# [17] = molecular target: Neu5Ac(a2-6)Gal(b1-4)GlcNAc(b1-2)Man(a1-3)[Neu5Ac(a2-6)Gal(b1-4)GlcNAc(b1-2)Man(a1-6)]Man(b1-4)GlcNAc(b1-4)[Fuc(a1-6)]GlcNAc
# In short: as §1
# [18] = molecular target: Neu5Ac(a2-6)Gal(b1-4)GlcNAc(b1-3)Gal(b1-4)GlcNAc(b1-3)Gal(b1-4)GlcNAc
# In short: as §1
# [19] = molecular target: Neu5Ac(a2-6)Gal(b1-4)GlcNAc(b1-3)Gal(b1-4)GlcNAc(b1-3)Gal(b1-4)GlcNAc(b1-2)Man(a1-3)[Neu5Ac(a2-6)Gal(b1-4)GlcNAc(b1-3)Gal(b1-4)GlcNAc(b1-3)Gal(b1-4)GlcNAc(b1-2)Man(a1-6)]GalNAc
# In short: as §1
# [20] = molecular target: Neu5Ac(a2-6)Gal(b1-4)GlcNAc(b1-3)GalNAc
# In short: as §1
# [21] = molecular target: Neu5Ac(a2-8)Neu5Ac(a2-3)[GalNAc(b1-4)]Gal(b1-4)Glc
# In short: as §1
# [22] = molecular target: Neu5Ac(a2-8)Neu5Ac(a2-8)Neu5Ac(a2-3)Gal(b1-4)Glc
# In short: as §1
# [23] = molecular target: Neu5Ac(a2-8)Neu5Gc(a2-3)Gal(b1-4)GlcNAc
# In short: as §1
# [24] = molecular target: Neu5Gc(a2-3)Gal(b1-3)[Fuc(a1-4)]GlcNAc
# In short: as §1
binder,measurement,setting,value
B1,glycan array binding signal (z-score),[1],0.152
same,glycan array binding signal (z-score),Glc(a1-6)Glc(a1-6)Glc,-0.43
same,glycan array binding signal (z-score),GlcA(b1-3)Gal,-0.822
same,glycan array binding signal (z-score),[2],-0.489
same,glycan array binding signal (z-score),[3],1.87
same,glycan array binding signal (z-score),[4],1.72
same,glycan array binding signal (z-score),[5],0.546
same,glycan array binding signal (z-score),[6],0.486
same,glycan array binding signal (z-score),[7],-0.468
same,glycan array binding signal (z-score),[8],-0.59
same,glycan array binding signal (z-score),[9],-0.546
same,glycan array binding signal (z-score),[10],-0.506
same,glycan array binding signal (z-score),[11],1.15
same,glycan array binding signal (z-score),[12],-0.121
same,glycan array binding signal (z-score),[13],-0.957
same,glycan array binding signal (z-score),[14],1.61
same,glycan array binding signal (z-score),[15],-0.723
same,glycan array binding signal (z-score),[16],0.262
same,glycan array binding signal (z-score),[17],1.09
same,glycan array binding signal (z-score),[18],-0.047
same,glycan array binding signal (z-score),[19],2.16
same,glycan array binding signal (z-score),[20],-0.734
same,glycan array binding signal (z-score),[21],1.74
same,glycan array binding signal (z-score),[22],0.121
same,glycan array binding signal (z-score),[23],19.1
same,glycan array binding signal (z-score),[24],-0.055
